# From PubChem BioAssay (NCATS)
# Records with an inconclusive call do not appear. Activity calls are given as the source filed them. Calls come from the whole dose curve; as a rule, active = well fitted cell-killing curve with a large enough effect; inconclusive = small, poorly fitted or top-dose-only effect; inactive = no such curve, though single readings can be large or run the other way.
# Test: qHTS of pediatric cancer cell lines to identify multiple opportunities for drug repurposing: Primary screen for LAN-5 cells (AID 1347100)
# Settings: LAN-5 neuroblastoma viability, CellTiter-Glo luminescence, 48 h; series mostly up to 46 µM; activity change, negative = cytotoxic: at the top concentration
# Description: Drug repurposing or repositioning has been offered as a strategy for drug development in oncology programs. This approach has special potential for childhood cancers and other rare or orphan diseases, where the expected return on new drug development has been a disincentive to pharmaceuticals.
# In this project we exploit the poly-pharmacology of drugs to discover new indications via phenotypic screening of a panel of 19 well-characterized cell lines derived from solid tumors seen in children and adolescents. The goal is to identify approved drugs with previously unrecognized anticancer properties that has the potential to reveal new mechanisms and biological processes involved in carcinogenesis or drug resistance. We employed a titration-based paradigm (quantitative high-throughput screening or qHTS), where all compounds were tested at multiple concentrations for their effect on cell viability. Concentration-response curves (CRCs) were derived directly from the primary screen, and both potency and efficacy values were used to identify compounds with robust bioactivity profiles. We screened the NIH Chemical Genomics Center (NCGC) Pharmaceutical Collection (NPC) and Mechanism Interrogation Plate (MIPE) small molecule collections of approved and investigational compounds against these cell lines; and measured metabolically active cells after 48 hours of compound treatment as a proxy for cell viability.
# Assay Submitter: Nathalia J. Martinez, National Center for Advancing Translational Sciences, National Institutes of Health, Rockville, MD, USA; email: natalia.martinez@nih.gov
# [1] Shen, M et al. Quantitative high-throughput phenotypic screening of pediatric cancer cell lines identifies multiple opportunities for drug repurposing. Oncotarget 2017 Dec 19;9(4):4758-4772. PMID 29435139.
# The cells were obtained from University of North Carolina (UNC), Pediatric Preclinical Testing Program (PPT), and Coriell Institute (CI).
# qHTS cell viability assay:
# Cells were assayed in growth media at a density of 500-1,000 cells/well. Five microliters of cells were dispensed into 1,536-well, white, solid-bottom, TC-treated plates (Greiner Bio One) using a multidrop dispenser and incubated at 37 degrees C, 5% CO2, under a humidified atmosphere for 5 hours. Twenty-three nanoliters of compounds and controls (neutral control DMSO or positive control bortezomib at final concentration of 2.3 µM) were subsequently transferred by Kalypsys pintool. For primary screens, the MIPE collection was tested at 11-point dilutions (final concentrations range from 0.78 nM to 46 µM) and the NPC collection at 8-point dilutions (final concentrations range from 0.59 nM to 46 µM). Compounds tested in follow-up screens were assayed at 11-point dilutions. Cells were incubated for 48 hours, followed by addition of 3 µL of CellTiter-Glo (Promega). After a 15 min incubation at room temperature, samples were analyzed for luminescence intensity using a ViewLux High-throughput CCD imager equipped with clear filters.
# Potency is the fitted concentration of half-maximal effect.
Structure (SMILES),"activity change, negative = cytotoxic",Potency
CN(C)CCN(Cc1ccccc1)c1ccccn1,11.7% (inactive),–
CN(C)CCOC(C)(c1ccccc1)c1ccccn1 (stereo not given),15.2% (inactive),–
CC(O)CN(CCN(CC(C)O)CC(C)O)CC(C)O (stereo not given),1.04% (inactive),–
CCCCCCCCCCCCCCCCCCOCC(O)CO (stereo not given),10.2% (inactive),–
CC(CN(C)C)CN1c2ccccc2CCc2ccccc21 (stereo not given),-10.2% (inactive),–
CN1[C@@H]2CC[C@H]1CC(OC(=O)C(O)c1ccccc1)C2 (stereo not given in full),25.8% (inactive),–
Cc1cc2nc3c(=O)[nH]c(=O)nc-3n(C[C@H](O)[C@H](O)[C@H](O)CO)c2cc1C,19.5% [at 16.1 µM] (inactive),–
NC(=O)N/N=C/c1ccc([N+](=O)[O-])o1,1.53% (inactive),–
CC(C)(C)C(=O)C(Oc1ccc(Cl)cc1)n1ccnc1 (stereo not given),-3.98% (inactive),–
CCCCN(CCCC)CCCOC(=O)c1ccc(N)cc1,-2.43% (inactive),–
CN(C)CCCN1c2ccccc2CCc2ccccc21,-17.8% (inactive),–
N[C@@H](CSCCCO)C(=O)O,18.5% [at 16.1 µM] (inactive),–
COc1cc(C)c(Cc2cnc(N)nc2N)cc1OC,10.1% (inactive),–
NC(=O)NC(=O)Cc1ccccc1,1.4% (inactive),–
CC(=O)NC(Cc1ccccc1)C(=O)O (stereo not given),1.9% (inactive),–
Cc1cc(CC(=O)O)n(C)c1C(=O)c1ccc(Cl)cc1,14.4% (inactive),–
OC[C@H]1O[C@@H](O[C@@H]2[C@@H](CO)O[C@](O)(CO)[C@H]2O)[C@H](O)[C@@H](O)[C@H]1O,17.2% (inactive),–
CCOC(=O)[C@H](CCc1ccccc1)N[C@@H](C)C(=O)N1C(=O)N(C)C[C@H]1C(=O)O,15.7% (inactive),–
CN(N=O)C(=O)N[C@@H]1[C@@H](O)[C@H](O)[C@@H](CO)O[C@@H]1O,20.8% (inactive),–
O=C(O)[C@@H]1CSCN1,2.15% (inactive),–

Structure (SMILES),"activity change, negative = cytotoxic",Potency
OCc1cc(C(O)CNCCCCCCOCCCCc2ccccc2)ccc1O (stereo not given),-19.6% (inactive),–
CCCCc1ncc(/C=C(\Cc2cccs2)C(=O)O)n1Cc1ccc(C(=O)O)cc1,16.8% (inactive),–
COc1ccc2c(c1)C(=O)N(CCc1ccc(S(=O)(=O)NC(=O)NC3CCCCC3)cc1)C(=O)C2(C)C,-3.3% (inactive),–
CCOC(=O)c1ccc(O)cc1,10.2% (inactive),–
COC(=O)[C@H]1[C@H]2C[C@@H]3c4[nH]c5cc(OC)ccc5c4CCN3C[C@H]2C[C@@H](OC(=O)COc2ccc(OC)cc2)[C@@H]1OC,2.74% (inactive),–
C[C@H]1O[C@H](O[C@H]2[C@H](O)[C@@H](O)[C@@H](O[C@H]3[C@H](O)[C@@H](O)[C@H](O)O[C@@H]3CO)O[C@@H]2CO)[C@H](O)[C@@H](O)[C@@H]1N[C@H]1C=C(CO)[C@@H](O)[C@H](O)[C@H]1O,-19.7% (inactive),–
CCCCN1CCCC[C@H]1C(=O)Nc1c(C)cccc1C,-6.14% (inactive),–
NC(CSCC(=O)O)C(=O)O (stereo not given),18.6% (inactive),–
O=C(O)COc1nn(Cc2ccccc2)c2ccccc12,12.5% (inactive),–
Cc1ncc([N+](=O)[O-])n1CC(O)CCl (stereo not given),7.63% (inactive),–
OCCN1CCN(CCCN2c3ccccc3Sc3ccc(Cl)cc32)CC1,–,23.7 µM (active)
CC(C)(C(=O)O)c1ccc(C(O)CCCN2CCC(C(O)(c3ccccc3)c3ccccc3)CC2)cc1 (stereo not given),22.4% (inactive),–
[Cl][In]([Cl])[Cl],14.8% [at 92.7 µM] (inactive),–
C=CCn1c(=O)n([C@@H]2O[C@H](CO)[C@@H](O)[C@H]2O)c2nc(N)[nH]c(=O)c21,32.1% (inactive),–
CCCn1cnc2c1c(=O)n(CCCCC(C)=O)c(=O)n2C,9.73% (inactive),–
O=c1[nH]c(=O)c2[nH]c(=O)[nH]c2[nH]1,19.2% [at 9.22 µM] (inactive),–
CC(=O)CCC(=O)O,20.9% (inactive),–
O=C1O[C@H](CO)[C@@H](O)[C@H](O)[C@H]1O,-5.64% (inactive),–
COc1ccc2cc1Oc1cc3c(cc1OC)CC[N+](C)(C)[C@H]3Cc1ccc(cc1)Oc1c(OC)c(OC)cc3c1[C@@H](C2)[N+](C)(C)CC3,17.3% (inactive),–
C[C@H]1O[C@@H](n2cc(F)c(=O)[nH]c2=O)[C@H](O)[C@@H]1O,-6% (inactive),–
